# Laboratory results published in PubChem BioAssay (NCI).
# About 83,000 compounds went through this panel and 20% of them were active in at least one assay; those are over-represented in the sample as a whole.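 Percent growth is the endpoint: 0 to 100 indicates growth inhibition (40 means 60% inhibition), 0 means no net growth, and negative values indicate cell death.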 Values without a mark were called inactive. Activity calls are given as the source filed them. Rule for the calls: active = growth percent below 10; inactive = the rest.
# How the values were obtained:
# Experiment in all cases: NCI-60 one-dose screen, 48 h (100 = growth as untreated, 0 = no growth, -100 = all killed)
# Conditions in all cases: 10 µM unless noted
# DU-145 prostate = test system: DU-145 prostate
# MALME-3M melanoma = test system: MALME-3M melanoma
# MDA-MB-231 breast = test system: MDA-MB-231 breast
# RXF 393 renal = test system: RXF 393 renal
# SF-268 CNS = test system: SF-268 CNS
# SF-295 CNS = test system: SF-295 CNS
# SF-539 CNS = test system: SF-539 CNS
# UACC-257 melanoma = test system: UACC-257 melanoma
# M14 melanoma = test system: M14 melanoma
SMILES,growth (DU-145 prostate),growth (MALME-3M melanoma),growth (MDA-MB-231 breast),growth (RXF 393 renal),growth (SF-268 CNS),growth (SF-295 CNS),growth (SF-539 CNS),growth (UACC-257 melanoma),growth (M14 melanoma)
COc1ccc(C(=O)CC#N)cc1,107%,123%,96.8%,106%,107%,131%,121%,102%,110%
C=CCn1c(-c2ccc(-c3nc4ccc(C)cc4[nH]3)cc2)n[nH]c1=S,111%,96.6%,90.7%,110%,112%,92.1%,97%,102%,98%
NS(=O)(=O)c1ccc(CCN2C(=O)C3C(C2=O)C2(Cl)C(Cl)=C(Cl)C3(Cl)C2(Cl)Cl)cc1 (centres undefined),96.5%,90.5%,92.9%,109%,102%,94%,92.5%,110%,94.5%
Cc1nn(-c2ccccc2)c(Cl)c1/C=C/C(=O)c1ccc(F)cc1,104%,93.2%,97.9%,80.8%,96.8%,91.2%,89.9%,88.9%,80.6%
Cn1cc(-c2csc(-c3c[nH]c4ccccc34)n2)c2ccnc(Cl)c21,47.2%,139%,70.1%,43.5%,102%,93.2%,56.2%,32.2%,43.3%
Cn1cc(-c2nc(-c3c[nH]c4c(Cl)nccc34)cs2)c2cc(F)ccc21,97.4%,120%,100%,106%,114%,105%,107%,70.2%,99.9%
COc1ccc(C(=O)c2nc3ccccc3n2CC(=O)c2ccc(Cl)cc2)cc1,35.2%,46%,35.6%,27.8%,41.7%,10.2%,16.4%,37.4%,7.42% (active)
COc1ccc(/C=C/c2nc(Nc3ccc(S(=O)(=O)Nc4cc(C)on4)cc3)c3ccccc3n2)cc1,77.3%,112%,62.1%,113%,76.4%,54.6%,88.7%,77.5%,39.9%
COc1cc2c3c(c4c5ccccc5[nH]c4c2c(OC)c1OC)C(=O)N(CCN1CCOCC1)C3=O,66%,78.5%,72.4%,48.8%,47.7%,36.5%,63.7%,70.4%,76%
Cc1ncc(C(=O)Nc2ccc(CN3CCN(C)CC3)c(C(F)(F)F)c2)cc1C#Cc1cnc(N)cc1C#N,-96.1% (active),-94.3% (active),-81.4% (active),-93.3% (active),22.9%,70%,-98.4% (active),-89.3% (active),-75.1% (active)
CN1[C@@H]2CC[C@H]1/C(=C\c1ccccc1)C(=O)/C2=C/c1ccccc1,14.1%,72.8%,47.6%,43.4%,38.3%,32.8%,43.1%,42.8%,43.4%
COc1ccc(-c2nc3sccn3c2/C=C/C(=O)c2ccc3c(c2)OCO3)cc1,113%,84.6%,76.3%,117%,100%,97.1%,84.6%,95.8%,103%
CCc1c2c(nc3ccc(OCc4ccc(B(O)O)cc4)cc13)-c1cc3c(c(=O)n1C2)COC(=O)[C@]3(O)CC,9.26% (active),-7.08% (active),28.8%,-45.5% (active),7.54% (active),1.47% (active),-7.49% (active),-12.2% (active),1.07% (active)
CC(=O)OC[C@]12CC[C@@H](C(=O)CBr)[C@@H]1[C@H]1CC[C@@H]3[C@@]4(C)CC[C@H](OC(C)=O)C(C)(C)[C@@H]4CC[C@@]3(C)[C@]1(C)CC2,100%,89.2%,110%,99.7%,89.9%,106%,91.7%,108%,87.2%
Fc1ccc(-c2cn3c(nc4ccccc43)c(-c3ccccc3)n2)cc1,106%,107%,89.3%,80.4%,90.1%,103%,90.1%,101%,109%
Cn1cc(-c2nc(-c3c[nH]c4c(Cl)nccc34)cs2)c2cc(Br)ccc21,80.3%,118%,96.9%,95.9%,105%,91.4%,82.5%,54.1%,73.5%
COC(=O)c1ccc2c(c1)[n+](=O)c(C(C)=O)c(C(F)(F)F)n2[O-],1.28% (active),-26.4% (active),-4.69% (active),-20.1% (active),-24.8% (active),-45.7% (active),-45.8% (active),-30.3% (active),-23.5% (active)
Clc1ccc(-c2ccc(CNCC3CCNCC3)o2)c(-c2ccccc2)c1,-94.2% (active),-85.4% (active),-86.5% (active),-88.2% (active),-82% (active),-86.1% (active),-90.3% (active),-75.3% (active),-83.3% (active)
CC(C)(C)c1cc(C=O)cc(C(C)(C)C)c1O,103%,101%,87.5%,104%,96.6%,112%,102%,102%,101%
COc1cc(NCCCCCNC(C)(C)C)c2ncccc2c1,112%,107%,89.8%,97.4%,105%,77.5%,99.7%,133%,104%
Cc1cccc(C)c1N=c1oc2ccc(Cl)cc2nc1-c1ccccc1O,120%,105%,83.6%,90.9%,92.1%,106%,99.5%,90.8%,80.5%
Cc1cc(Cl)nc(N(CCNc2ccnc3cc(Cl)ccc23)Cc2ccccn2)n1,73%,100%,57.2%,59.1%,83.4%,80.4%,6.88% (active),68.1%,62.5%
C=C(C)[C@@H]1CC[C@]2(C(=O)N[C@@H](Cc3ccccc3)C(=O)OC)CC[C@]3(C)[C@H](CC[C@@H]4[C@@]5(C)CCC(=O)C(C)(C)[C@@H]5CC[C@]43C)[C@@H]12,92.7%,102%,102%,101%,78%,78.8%,93.7%,104%,87.8%
O=C(/C(=C\c1ccc([N+](=O)[O-])cc1)S(=O)Cc1ccc(F)cc1)c1ccc(F)cc1 (centres undefined),33.1%,18.5%,12.8%,-67.8% (active),31.5%,77.6%,39.4%,93.2%,38%
C=C(CBr)[C@@H]1CC[C@]2(COC(C)=O)CC[C@]3(C)[C@H](CC[C@@H]4[C@@]5(C)CCCNC(C)(C)[C@@H]5CC[C@]43C)[C@@H]12,66.3%,71%,65.6%,56%,50.3%,59.5%,49.7%,23.4%,40%
c1ccc(Cn2cnc3ccc(-c4nc(-c5ccc6c(c5)ncn6C5CCCCC5)cn5ccnc45)cc32)cc1,-28.2% (active),-15.4% (active),-70.1% (active),-76.9% (active),-0.106% (active),-81.4% (active),-77.6% (active),-32.7% (active),-4.44% (active)
